VDR inh = vitamin D3 receptor (human) inhibition; 400,000 compounds, 0.93% hits; VDR-SRC2-3 peptide fluorescence polarization, 2 h; P11473; Potency, µM, without a hit: max response, negative = inhibition, usual class: inhibitors; also: % is scaled to controls: 0 for no effect and ±100 for the full control effect
Target sequence (P11473 whole entry, looked up): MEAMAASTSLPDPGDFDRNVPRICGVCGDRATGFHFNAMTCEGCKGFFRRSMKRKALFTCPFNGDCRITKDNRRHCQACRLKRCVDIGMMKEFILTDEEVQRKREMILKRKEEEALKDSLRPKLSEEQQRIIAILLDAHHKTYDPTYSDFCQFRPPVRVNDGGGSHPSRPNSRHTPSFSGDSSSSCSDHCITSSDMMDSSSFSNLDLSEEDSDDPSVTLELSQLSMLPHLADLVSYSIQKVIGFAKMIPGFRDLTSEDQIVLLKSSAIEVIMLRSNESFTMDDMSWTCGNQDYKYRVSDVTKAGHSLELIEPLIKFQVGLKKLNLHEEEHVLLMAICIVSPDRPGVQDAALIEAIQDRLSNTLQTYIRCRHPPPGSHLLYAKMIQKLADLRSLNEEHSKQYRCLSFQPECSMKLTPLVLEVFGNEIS
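After 23 nl compound addition and a short centrifugation, plates sat for 2 hours at ambient temperature; polarization of fluorescence then indicated loss of VDR binding to peptide SRC2-3.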
PLK1 PBD block = PLK1 (human) polo-box domain binding inhibition; P53350; Plk1 PBD binding of FITC phosphopeptide, fluorescence polarization; Potency, µM, without a hit: max response, negative = inhibition, most hits filed as inhibitors; 360,000 compounds, 2.8% hits; AID 720504; also: series mostly up to about 57 µM; % is scaled to controls: 0 for no effect and ±100 for the full control effect; nearly all actives have a fitted effect of over 65% in size
Tb PFK inh = T. brucei PFK enzyme inhibition | AID 485367 | T. brucei PFK, ADP-Glo luminescence | O15648 | 330,000 compounds, 0.17% hits | Potency, µM (top dose mostly 57.5 µM), without a hit: at the top dose activity, negative = inhibition, hits mostly inhibitors;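 also: 0% = uninhibited 1x PFK enzyme wells and -100% = no-enzyme wells; nearly all actives have a fitted effect of over 60% in size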
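1.25 nM PFK with 0.5 mM F6P and 0.1 mM ATP in 0.1 M TEA pH 8.0, 5 mM MgCl2, incubated 45 min at room temperature; ADP measured by ADP-Glo luminescence; compounds titrated up to 57 uM.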
BRCA1 expr up = BRCA1 expression activation; 380,000 compounds, 1.1% hits; Potency, µM (titrated, usually from 46.1 µM), without a hit: at the highest dose activation, usual class: activators; MCF7-BRCA1-FFLuc reporter, luminescence, 48 h; response scale: scaled: vehicle 0%, 10 µM genistein 100%; also: nearly all actives have a fitted effect of over 80% in size
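MCF7-BRCA1-FFLuc, 2000 cells/well; 2 h attach, 37 °C/5% CO2; compound 48 h; luciferase substrate 15 min; luminescence end-point. Norm. to genistein 10 microM max activation and DMSO; concentration-response curves fitted.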
* = called active by the depositor; u = inconclusive; x = not tested or not shown. Hits are enriched below; roughly 3.9% of the tested compounds scored in any of these assays. Calls follow the shape of the dose curve; as a rule, active = well fitted curve in the direction sought with a large enough effect; inconclusive = small, poorly fitted or top-dose-only effect, or another doubt; inactive = no such curve, though single readings can be large; an effect the other way counts as inactive or inconclusive. Potency is read from the fitted curve at half-maximal effect.

SMILES	VDR inh	PLK1 PBD block	Tb PFK inh	BRCA1 expr up
COc1ccc(N2CCN(C(=O)CCNS(=O)(=O)c3ccccc3)CC2)cc1	u	9.47µM*	-1.4%	-5.2%
O=C(CNC(=O)c1ccccc1Cl)OCc1cc(=O)n2ccsc2n1	4.3%	x	x	-3.9%
CSc1ccc(C=NNc2ccc(S(=O)(=O)Nc3ccccc3C(=O)O)cc2[N+](=O)[O-])cc1	-26.6%	u	-7.4%	11.5%
Cc1ccc2c(c1)-c1c(ssc1=S)C(C)(C)N2C(=O)c1ccco1	-58.3%	2.12µM*	-22.6%	-88.2%
Cn1c(=O)c2cc(NC(=O)Cc3ccccc3F)ccc2n1Cc1ccc(Cl)cc1	x	-4.6%	x	-0.3%
O=C(Nc1cc(-c2nc3ccccc3o2)ccc1Cl)c1ccc(Br)o1	-14.6%	x	x	x
COc1cccc(C(Nc2ccccn2)c2oc(CO)cc(=O)c2O)c1 (centres undefined)	u	21.2µM*	6.2%	-2.5%
COC(=O)[C@@]1(Cc2ccc(F)cc2)[C@H]2c3cc(C(=O)N4CCCC4)n(CCc4ccccn4)c3C[C@H]2CN1C(=O)c1ccccc1	-26.8%	21.2µM*	3.8%	-20.7%
CC(=O)C1=C(O)C(=O)N(c2ccc(O)cc2)C1c1ccc([N+](=O)[O-])cc1 (centres undefined)	-8.3%	-14.4%	0.9%	0.0%
O=C(OCC1OC(OC(=O)c2cc(O)c(O)c(OC(=O)c3cc(O)c(O)c(O)c3)c2)[C@@H](OC(=O)c2cc(O)c(O)c(OC(=O)c3cc(O)c(O)c(O)c3)c2)C(OC(=O)c2cc(O)c(O)c(OC(=O)c3cc(O)c(O)c(O)c3)c2)C1OC(=O)c1cc(O)c(O)c(OC(=O)c2cc(O)c(O)c(O)c2)c1)c1cc(O)c(O)c(OC(=O)c2cc(O)c(O)c(O)c2)c1 (some centres undefined)	12.6µM*	x	x	x
Cc1sc(-n2c(C)ccc2C)c(C#N)c1C	79.4µM*	18.9µM*	0.9%	-7.0%
COC(=O)c1c(-c2ccccc2)csc1N	5.8%	10.6µM*	x	9.3%
CCc1ccc2nc(N3C(=O)C(O)=C(C(=O)c4ccco4)C3c3cccs3)sc2c1 (centres undefined)	u	16.8µM*	-1.0%	15.4%
CC(C)=CCc1c2c(c(O)c3c(=O)c(O)c(-c4ccccc4)oc13)C=CC(C)(C)O2	-4.4%	x	x	x
CCOC(=O)C(=Cc1ccc(Br)cc1)C(=O)OCC	10µM*	16.8µM*	-1.4%	-93.1%
COc1cc(OC)cc(C(=O)/C=C2\Sc3ccccc3N2C)c1	-8.2%	-24.2%	1.5%	48.2%
Cc1ccc(C(=O)NNC(=S)NC(=O)COc2ccccc2)cc1	-7.2%	26.7µM*	-5.7%	20.4%
CCCC(=O)Oc1c(Sc2ccc(C)cc2)c(C)nn1-c1ccccc1	17.8µM*	x	x	x
Cc1ccc(NC(=O)c2cc(-n3cnnc3)ccc2Cl)cc1	6.6%	-1.2%	-3.6%	-4.0%
Cc1ccc(NC(=O)/C(C#N)=C/c2cccs2)c(C)c1	7.2%	-1.1%	-5.4%	3.98µM*
Cc1ccc(-n2nc(C)c3nc(CCC(=O)Nc4cccc(C)c4C)c(=O)n(C)c32)cc1	4.6%	x	x	x
COc1ccc(CCNC(=O)c2ccc3c(c2)N(Cc2cc(C)ccc2C)C(=O)c2ccccc2S3=O)cc1OC (centres undefined)	-21.1%	x	x	-14.8%
CCCCC1(C)OC(=O)C(=Cc2ccc(SC)cc2)C(=O)O1 (centres undefined)	10.0%	2.38µM*	17.8%	12.2%
COc1ccc(S(=O)(=O)NCc2ccc(C(=O)NCc3ccccc3)cc2)cc1	-6.4%	x	x	0.0%
O=C(Nc1ccc(Oc2ccc(NC(=O)C3CCCO3)cc2)cc1)C1CCCO1 (centres undefined)	-13.2%	-14.1%	-1.7%	6.2%
SMILES	VDR inh	PLK1 PBD block	Tb PFK inh	BRCA1 expr up
Clc1cccc2c1CN(C1=NCCN1)C2	7.1%	x	x	x
CC1CCc2onc(C(=O)N3CCN(c4ccc(Cl)cc4)CC3)c2C1 (centres undefined)	22.7%	x	x	x
Cc1noc(NS(=O)(=O)c2ccc(NC(=O)CSc3nc4ccccc4s3)cc2)c1C	u	16.8µM*	-18.1%	-6.8%
COc1ccccc1Nc1ccc2c(O)cc(S(=O)(=O)O)cc2c1	u	10.6µM*	x	0.9%
O=C1NC(=Nc2ccccc2Cl)S/C1=C\c1cccc([N+](=O)[O-])c1	u	26.7µM*	5.0%	-46.3%
COCCN(Cc1ccc(C)c(Br)c1)C(=O)Cn1cnc(S(=O)(=O)N2CCCC2)c1	-18.0%	9.47µM*	3.9%	2.3%
COc1ccccc1NC(=O)CSc1nc2ncccc2[nH]1	6.2%	-6.5%	1.8%	-2.3%
O=C(CN1C(=O)NC(Cc2c[nH]c3ccccc23)C1=O)NCCc1ccccc1 (centres undefined)	-16.1%	-10.8%	-14.1%	-3.2%
Cc1ccc2c(c1)c(CC(NC(=O)c1ccccc1Oc1ccccc1)C(=O)O)cn2C(=O)OCc1ccccc1 (centres undefined)	31.6µM*	x	x	x
CCCc1cc(C(=O)Nc2sc(C)c(C)c2C(=O)OCC)no1	u	21.2µM*	-10.0%	-4.3%
N#C/C(=C\c1ccc[nH]1)C(=O)c1ccccc1	16.3%	-10.1%	3.6%	-5.5%
Cc1cc(/C=C(\C#N)C(=O)NCc2cccs2)c(C)n1-c1ccccc1F	-18.5%	26.7µM*	0.6%	u
CC1(C)c2ssc(=S)c2-c2ccccc2N1C(=O)c1ccco1	u	15µM*	1.9%	-84.4%
O=C(N/N=C/c1ccc(O)cc1)c1cc(C2CC2)[nH]n1	0.3%	-4.9%	-5.8%	3.3%
O=C1NN(c2ccccc2)C(=O)C1=Cc1ccccc1	x	10.6µM*	x	-2.9%
CC(=O)Nc1ccc2c(O)cc(S(=O)(=O)O)cc2c1	-4.8%	-27.1%	x	13.2%
Cc1cc(C)cc(-n2c(C)nc3cc(C(=O)NCc4ccc(F)cc4)ccc32)c1	7.0%	x	x	x
COc1cc(C(=O)NC2CC(C)(C)Cc3c2cnn3-c2ccccc2)cc(OC)c1OC (centres undefined)	u	29.9µM*	0.0%	-14.2%
Fc1ccc(C2=Nn3c(nnc3-c3ccco3)SC2)cc1	-7.9%	-9.2%	-8.8%	-15.6%
Cn1nnnc1SCc1ccc(C(=O)Nc2ccc(Br)cc2)cc1	28.6%	0.0%	-5.0%	10µM*
Cc1nn(-c2ccccc2)c2c1C(c1cccs1)C(C#N)=C(N)O2 (centres undefined)	-26.7%	u	u	-48.5%
Cc1cc(C)c(OCC(O)CNC(C)(C)C)c(C)c1 (centres undefined)	-22.6%	23.8µM*	0.5%	-1.9%
CC(C)CCNC(=O)NC(=O)COC(=O)/C=C/c1cc(Br)ccc1F	u	15µM*	-1.1%	2.7%
CC(CNC(=O)c1cc2ccccn2n1)c1ccccc1 (centres undefined)	9.0%	x	x	x
CCC(C)NC(=O)c1cc(C)no1 (centres undefined)	10.8%	29.9µM*	-0.4%	9.4%
SMILES	VDR inh	PLK1 PBD block	Tb PFK inh	BRCA1 expr up
O=c1cc(O)c2c([nH]1)CCC2	x	x	x	6.8%
O=C(SCc1c(O)c2ccccc2oc1=O)c1ccccc1	x	13.4µM*	x	-5.0%
COCCN1C(=O)CN(S(C)(=O)=O)CC1(C)C(=O)NC(C)C (centres undefined)	x	-0.5%	x	x
CCC(O)(Cc1ccccn1)Cc1ccccn1	-1.1%	1.1%	x	-2.8%
CCn1ccc(C(=O)Nc2cccc(Cl)c2)n1	-3.2%	-2.7%	3.6%	u
COCCNC(=O)c1cc2c(c(-c3cccc(-c4cc5ccccc5o4)c3)n1)[C@@H](CCO)N(S(=O)C(C)(C)C)C2 (some centres undefined)	x	-14.4%	x	0.0%
Cc1cccc(N2C(=O)C3CCCN3C2=S)c1C (centres undefined)	12.2%	u	-3.7%	-1.1%
COC(=O)c1sc2ccccc2c1N	-28.0%	26.7µM*	-9.3%	-9.8%
O=S(=O)(c1ccc(NC(=S)NC2CC2)cc1)N1CCOCC1	-4.9%	u	-3.8%	0.0%

Source: PubChem
